Experiment [1] can be described thus: binders of probe aFSTL3 on microarray, primary screen, stem cell growth factor project, biochemical, small-molecule microarray, fluorescence 635/667 (AID 1064).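 Note: measures binding of the biotinylated anti-FSTL3 antibody to printed compounds.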 The conditions noted are these: higher = more signal.
A short description of experiment [2]: binders from COS7 lysate, DM2A8 probe, primary screen, torsin A project, cell lysate, small-molecule microarray, fluorescence 635/667 (AID 1065). As to conditions: higher = more signal, COS7 lysate expressing mutant human TOR1A.
Experiment [3] is described as follows: binders of probe aFGF2 on microarray, primary screen, stem cell growth factor project, biochemical, small-molecule microarray, fluorescence 635/667 (AID 1067).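 Note: measures binding of biotinylated aFGF2 protein to printed compounds on slides; z-score merges feature fluorescence and signal-to-noise across triplicate slides.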 The conditions noted are these: higher = more signal.
A short description of experiment [4]: binders of probe aFGF10 on microarray, primary screen, stem cell growth factor project, biochemical, small-molecule microarray, fluorescence 635/667 (AID 1071).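 Note: score merges 667 nm spot intensity and signal to noise from triplicate slides.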 As to conditions: higher = more signal.
Experiment [5] deals with Neurogenic locus notch homolog protein 2 (Homo sapiens) (UniProt Q04721). The experiment is described as follows: Notch2 binders on small-molecule microarrays, primary screen, biochemical, small-molecule microarray, 635 nm fluorescence, stem cell growth factors (AID 1073). The conditions noted are these: Notch2 binding, higher = more signal.
Experiment [6] deals with Pro-neuregulin-1, membrane-bound isoform (Homo sapiens) (UniProt Q02297). Briefly: NRG1 binders on small-molecule microarrays, primary screen, psychiatric disease protein project, biochemical, small-molecule microarray, fluorescence 635/667 (AID 1075).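 Note: score combines 667 nm spot fluorescence with signal to noise.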 As to conditions: NRG1 binding, 635 nm fluorescence, higher = more signal.
The subject of experiment [7] is Neuregulin-1 EGF-like domain. Briefly: binders of neuregulin-1 EGF-like domain, primary screen, biochemical, small-molecule microarray, 635 nm fluorescence (AID 1081).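 Note: binding of the protein to compounds printed on small-molecule microarray slides.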 The conditions noted are these: small-molecule microarray binding, higher = more signal.
A short description of experiment [8]: FRG1 promoter luciferase signal modulators, primary screen, FRG1 inhibition for FSHD, cell-based, C2C12 myotubes, firefly/Renilla luciferase, luminescence (AID 1084). As to conditions: higher = more signal, called active from +8 up or from −8 down.
The nature of experiment [9]: binders of probe aFST on microarray, primary screen, stem cell growth factor project, biochemical, small-molecule microarray, fluorescence 635/667 (AID 1086).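 Note: score merges 667 nm fluorescence with signal-to-noise of each printed compound spot.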 As to conditions: higher = more signal.
Experiment [10] is described as follows: binders of probe aHhip on microarray, primary screen, stem cell growth factor project, biochemical, small-molecule microarray, fluorescence 635/667 (AID 1087).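 Note: score merges spot fluorescence at 667nm with spot signal to noise ratio.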 As to conditions: higher = more signal.
Experiment [11] concerns PRMT1 (protein arginine N-methyltransferase 1). Briefly: PRMT1 binders on small-molecule microarrays, primary screen, biochemical, small-molecule microarray, 635 nm fluorescence (AID 1088).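 Note: binding of Prmt1 protein to compounds spotted on small-molecule microarray slides.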 As to conditions: small-molecule microarray binding, higher = more signal.
The nature of experiment [12]: yeast growth modulation, basal conditions, primary screen, YJM789 clinical isolate, OD600, 24 h (AID 1089).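 Note: growth of clinical yeast isolate S. cerevisiae YJM 789 seeded 1000 cells per well; test concentration not given here.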 As to conditions: S. cerevisiae YJM789 growth, higher = more signal, called active from +8 up or from −8 down.
Experiment [13] is described as follows: fission yeast growth modulation, primary screen, strain 972, OD600, 24 h, no modulator (AID 1090).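 Note: basal condition with compound alone and no growth modifier present; test concentration not given here.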 As to conditions: S. pombe 972 growth, higher = more signal, called active from +8 up or from −8 down.
Experiment [14] is described as follows: S. cerevisiae growth modulation with rapamycin, primary screen, strain BY4716, OD600, 96 h (AID 1091). Note: test concentration not given here. As to conditions: higher = more signal, called active from +8 up or from −8 down.
Experiment [15] deals with Torsin-1A-interacting protein 2 (Homo sapiens) (UniProt Q8NFQ8). The experiment is described as follows: LULL1 binders on small-molecule microarray, primary screen, cell lysate, human LULL1 lysate, 635/667 nm fluorescence (AID 1092).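 Note: probe is lysate of COS7 cells overexpressing human LULL1; score merges per-feature 667 nm fluorescence with signal-to-noise.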 As to conditions: hLULL1 lysate binding, 635 nm fluorescence, higher = more signal.
The nature of experiment [16]: E. coli growth modulation, two-sided OD650, primary screen, E. coli filamentation project, strain DRC41, 24 h (AID 1093).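 Note: MC1000 strain lacking acrAB efflux and sulA so SOS filamentation is blocked; test concentration not given here.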 As to conditions: OD650, 24 h, higher = more signal, called active from +8 up or from −8 down.
Experiment [17] in a line: small-molecule microarray binders of probe aLefty2, primary screen, biochemical, biotinylated probe, 635/667 nm fluorescence (AID 1094).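 Note: score merges spot fluorescence near 667 nm with spot signal-to-noise ratio.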 The conditions noted are these: higher = more signal.
In experiment [18] the test system is Noggin (protein binding on small-molecule microarray). Briefly: Noggin binders on small-molecule microarray, primary screen, biochemical, 635/667 nm fluorescence (AID 1095).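 Note: score merges 667 nm feature fluorescence with signal to noise over triplicate slides.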 The conditions noted are these: 635 nm fluorescence, higher = more signal.
For experiment [19], the target named is Neurogenic locus notch homolog protein 3 (Homo sapiens) (UniProt Q9UM47). Briefly: NOTCH3 binders on small-molecule microarray, primary screen, biochemical, 635/667 nm fluorescence (AID 1096). As to conditions: NOTCH3 binding, 635 nm fluorescence, higher = more signal.
Experiment [20] in a line: small-molecule microarray binders of probe aEGFR, primary screen, biochemical, biotinylated probe, 635/667 nm fluorescence (AID 1097).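 Note: probe is a biotinylated anti-EGFR antibody binding compounds printed on slides; score combines fluorescence near 667 nm and signal to noise of each spot.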 As to conditions: higher = more signal.

The source made the active and inactive calls.

Neurogenic locus notch homolog protein 2 (Homo sapiens), sequence (Q04721 whole entry, looked up, canonical isoform): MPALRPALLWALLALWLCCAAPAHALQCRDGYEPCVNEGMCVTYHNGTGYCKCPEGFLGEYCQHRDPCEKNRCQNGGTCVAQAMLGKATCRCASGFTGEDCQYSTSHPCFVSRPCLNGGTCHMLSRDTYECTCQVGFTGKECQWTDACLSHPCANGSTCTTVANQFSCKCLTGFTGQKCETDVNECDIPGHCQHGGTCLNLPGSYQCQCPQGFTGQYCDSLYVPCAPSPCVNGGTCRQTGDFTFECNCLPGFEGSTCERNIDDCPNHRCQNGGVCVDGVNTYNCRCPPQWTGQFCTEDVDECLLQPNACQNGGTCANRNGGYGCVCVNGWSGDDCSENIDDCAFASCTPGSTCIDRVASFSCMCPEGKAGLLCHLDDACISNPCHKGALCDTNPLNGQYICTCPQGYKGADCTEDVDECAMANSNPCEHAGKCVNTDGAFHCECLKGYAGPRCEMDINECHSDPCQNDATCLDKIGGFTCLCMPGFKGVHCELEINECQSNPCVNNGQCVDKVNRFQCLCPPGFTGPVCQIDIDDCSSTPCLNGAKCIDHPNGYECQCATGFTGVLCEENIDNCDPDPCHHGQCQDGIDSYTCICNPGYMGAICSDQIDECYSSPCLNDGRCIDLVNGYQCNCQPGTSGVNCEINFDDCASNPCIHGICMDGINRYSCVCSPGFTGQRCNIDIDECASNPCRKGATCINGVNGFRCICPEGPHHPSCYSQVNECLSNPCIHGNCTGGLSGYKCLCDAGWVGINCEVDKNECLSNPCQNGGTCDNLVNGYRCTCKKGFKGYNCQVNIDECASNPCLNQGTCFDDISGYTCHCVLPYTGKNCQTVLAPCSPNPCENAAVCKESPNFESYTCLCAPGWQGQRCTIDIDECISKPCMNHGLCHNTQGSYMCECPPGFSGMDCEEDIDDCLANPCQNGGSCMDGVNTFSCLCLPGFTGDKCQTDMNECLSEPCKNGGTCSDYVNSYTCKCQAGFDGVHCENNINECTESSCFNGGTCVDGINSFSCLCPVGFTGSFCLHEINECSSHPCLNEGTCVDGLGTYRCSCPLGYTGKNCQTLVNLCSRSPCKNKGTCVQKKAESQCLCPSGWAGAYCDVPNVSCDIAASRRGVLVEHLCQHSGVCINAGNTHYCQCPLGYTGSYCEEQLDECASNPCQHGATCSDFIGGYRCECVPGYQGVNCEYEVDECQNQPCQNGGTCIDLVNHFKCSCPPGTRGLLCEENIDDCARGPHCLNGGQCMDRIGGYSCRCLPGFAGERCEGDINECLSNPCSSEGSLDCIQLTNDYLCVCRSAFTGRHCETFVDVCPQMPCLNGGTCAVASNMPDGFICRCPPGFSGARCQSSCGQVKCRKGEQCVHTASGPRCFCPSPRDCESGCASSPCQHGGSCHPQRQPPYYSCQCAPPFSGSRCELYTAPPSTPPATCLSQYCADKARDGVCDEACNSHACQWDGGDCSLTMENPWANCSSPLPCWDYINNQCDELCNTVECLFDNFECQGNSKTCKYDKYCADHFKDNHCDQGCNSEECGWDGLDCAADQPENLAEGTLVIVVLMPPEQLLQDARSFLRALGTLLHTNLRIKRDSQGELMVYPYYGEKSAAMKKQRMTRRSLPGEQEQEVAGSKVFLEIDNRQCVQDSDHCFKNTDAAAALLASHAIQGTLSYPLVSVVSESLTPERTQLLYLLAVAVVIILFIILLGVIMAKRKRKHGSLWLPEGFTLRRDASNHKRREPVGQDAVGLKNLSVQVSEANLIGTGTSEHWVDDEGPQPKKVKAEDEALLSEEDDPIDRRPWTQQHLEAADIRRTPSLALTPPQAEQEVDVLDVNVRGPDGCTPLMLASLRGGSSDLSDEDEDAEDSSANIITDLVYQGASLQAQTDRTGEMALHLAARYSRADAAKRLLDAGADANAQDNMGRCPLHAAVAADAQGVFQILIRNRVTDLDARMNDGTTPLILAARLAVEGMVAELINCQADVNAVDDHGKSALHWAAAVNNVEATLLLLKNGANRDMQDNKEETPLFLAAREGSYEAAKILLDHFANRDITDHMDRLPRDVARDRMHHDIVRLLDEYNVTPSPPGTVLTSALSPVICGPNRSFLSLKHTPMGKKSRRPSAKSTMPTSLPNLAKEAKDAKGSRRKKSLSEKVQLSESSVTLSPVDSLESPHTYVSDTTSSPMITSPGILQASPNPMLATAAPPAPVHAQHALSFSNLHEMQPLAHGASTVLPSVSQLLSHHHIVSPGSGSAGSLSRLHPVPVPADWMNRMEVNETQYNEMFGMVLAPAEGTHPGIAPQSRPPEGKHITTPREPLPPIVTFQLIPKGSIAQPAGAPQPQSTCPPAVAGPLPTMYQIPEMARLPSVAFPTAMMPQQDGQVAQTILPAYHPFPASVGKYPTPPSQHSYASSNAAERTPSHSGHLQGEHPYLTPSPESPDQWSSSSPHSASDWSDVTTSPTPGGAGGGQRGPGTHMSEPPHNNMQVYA
Pro-neuregulin-1, membrane-bound isoform (Homo sapiens), sequence (Q02297 whole entry, looked up, the tested form may be a part, canonical isoform): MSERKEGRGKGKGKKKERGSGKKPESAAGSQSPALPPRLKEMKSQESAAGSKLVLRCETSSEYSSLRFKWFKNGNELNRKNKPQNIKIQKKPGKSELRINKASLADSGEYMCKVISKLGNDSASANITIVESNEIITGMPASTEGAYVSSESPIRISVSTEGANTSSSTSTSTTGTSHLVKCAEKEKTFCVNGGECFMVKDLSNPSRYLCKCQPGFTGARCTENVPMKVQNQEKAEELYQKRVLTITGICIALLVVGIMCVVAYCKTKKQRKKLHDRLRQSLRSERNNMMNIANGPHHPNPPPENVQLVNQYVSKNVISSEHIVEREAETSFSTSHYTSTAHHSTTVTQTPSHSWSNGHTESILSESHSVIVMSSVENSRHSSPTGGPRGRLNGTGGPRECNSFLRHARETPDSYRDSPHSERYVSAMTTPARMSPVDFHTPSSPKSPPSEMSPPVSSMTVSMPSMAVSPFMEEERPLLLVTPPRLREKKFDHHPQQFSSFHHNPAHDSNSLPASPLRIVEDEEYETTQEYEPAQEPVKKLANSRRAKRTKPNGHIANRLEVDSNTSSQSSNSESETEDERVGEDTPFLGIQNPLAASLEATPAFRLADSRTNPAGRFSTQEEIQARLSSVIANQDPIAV
Torsin-1A-interacting protein 2 (Homo sapiens), sequence (Q8NFQ8 whole entry, looked up): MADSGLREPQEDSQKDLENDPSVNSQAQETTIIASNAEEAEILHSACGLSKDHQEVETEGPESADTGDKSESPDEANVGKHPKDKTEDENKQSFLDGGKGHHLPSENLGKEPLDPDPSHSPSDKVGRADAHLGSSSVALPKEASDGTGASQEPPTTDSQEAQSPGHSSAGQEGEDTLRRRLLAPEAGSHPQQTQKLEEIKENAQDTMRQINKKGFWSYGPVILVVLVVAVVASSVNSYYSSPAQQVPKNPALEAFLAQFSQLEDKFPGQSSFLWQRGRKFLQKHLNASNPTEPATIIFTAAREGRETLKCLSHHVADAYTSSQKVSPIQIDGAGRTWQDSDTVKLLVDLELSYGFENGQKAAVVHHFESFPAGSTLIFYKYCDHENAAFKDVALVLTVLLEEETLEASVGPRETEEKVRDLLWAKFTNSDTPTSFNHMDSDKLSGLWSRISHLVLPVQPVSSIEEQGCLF

In the case of `COc1ccc([Si](C)(C)[C@@H]2[C@@H](CCO)O[C@]3(C(=O)N(Cc4ccccc4)c4ccc(N5C(=O)c6cccc7cccc5c67)cc43)[C@H]2C)cc1`, the composite z-score in experiment [1] is 0.107; in experiment [2], -0.908; in experiment [3], -0.0729; in experiment [4], -0.086; in experiment [5], -0.0923; in [6], 0.367. For the same compound, the composite z-score in experiment [7] is 0.609; in experiment [9] it was -0.175; in [10], -0.271; in experiment [11], 0.473; in experiment [15], 0.984; in experiment [17], -0.186. Further, the composite z-score is -0.129 in [18], -0.0162 in experiment [19] and -0.177 in experiment [20]. Also, the z-score in [8] was 0.0135 (inactive); in [12] it was 0.849 (inactive); in [13] it was 1.97 (inactive); in experiment [14] it was 37.1 (active); in experiment [16] it was 0.89 (inactive).
With `CO[C@H]1O[C@H](CO)[C@@H](OC(=O)Nc2ccccc2)[C@H](OC(=O)c2cc3ccccc3[nH]2)[C@H]1OC(=O)c1cc2ccccc2[nH]1`, the composite z-score in experiment [1] was determined as 0.731; in experiment [2], 0.0889; in experiment [3], 0.0336; in experiment [4] it was 0.886; in experiment [5] it was 0.518; in [6], 1.18. Besides, the composite z-score in experiment [7] was 0.495; in experiment [9] it was 0.219; in experiment [10] it was -0.0994; in [11], 0.499; in experiment [15], 0.87; in [17] it was -0.0107. In addition, the composite z-score in experiment [18] turned out to be 0.248; in [19], 0.196; in experiment [20], 0.0153. Moreover, the z-score in [8] is -0.542 (inactive); in [12], -1.63 (inactive); in experiment [13], -0.562 (inactive); in experiment [14] it was 0.216 (inactive); in [16] it was 0.0433 (inactive).
For the compound `CC(=O)NCCCC[C@@H]1NC(=O)[C@@H]2C[C@H](C(=O)NCCCCCN)[C@H](c3ccc(O)cc3)N2C1=O`, the composite z-score in experiment [1] was determined as 0.95; in [2], 1.25; in experiment [3], 0.088; in experiment [4] it was 0.864; in experiment [5], 0.702; in [6] it was 0.995. In addition, the composite z-score in experiment [7] is 1.43; in experiment [9], 0.491; in [10] it was -0.334; in [11], 1.32; in experiment [15], 2.25; in experiment [17], 0.5. In addition, the composite z-score stood at 0.61 in [18], 1.14 in experiment [19] and 0.328 in experiment [20]. Also, the z-score is 0.604 (inactive) in experiment [8]; 0.0163 (inactive) in experiment [12]; -0.747 (inactive) in [13]; 0.536 (inactive) in [14]; 2.29 (inactive) in [16].
Take `CO[C@H]1O[C@H](CO)[C@@H](OC(=O)CCc2ccccc2)[C@@H]2OC(=O)[C@@H](Cc3ccccc3)C/C=C/C[C@H](Cc3ccccc3)C(=O)O[C@@H]12`: the composite z-score in [1] is -0.0519; in [2] it was 0.595; in experiment [3], -0.0962; in experiment [4], 0.242; in experiment [5] it was 0.185; in experiment [6], 0.438. Further, the composite z-score in [7] was 0.756; in experiment [9] it was 0.671; in [10] it was 0.0854; in experiment [11], 1.35; in experiment [15] it was 1.25; in experiment [17], -0.119. Besides, the composite z-score in experiment [18] is 0.435; in [19] it was 0.922; in [20], -0.067. Moreover, the z-score in [8] was 0.248 (inactive); in [12], -0.0668 (inactive); in [13], 0.0286 (inactive); in experiment [14], 5.61 (inactive); in experiment [16], 0.241 (inactive).
With `COc1ccc(C#Cc2ccc3c(c2)[C@]2(C(=O)N3)[C@H](C(=O)O)[C@H]3C(=O)O[C@H](c4ccccc4)[C@H](c4ccccc4)N3[C@@H]2c2ccc(O)cc2)cc1`, the composite z-score in [1] is 0.499; in [2], 0.928; in [3], -0.0557; in experiment [4], 0.221; in [5], -0.0571; in experiment [6], 0.418. Moreover, the composite z-score in experiment [7] was 1.28; in experiment [9], 0.105; in [10], -0.134; in experiment [11] it was 0.789; in [15], 1.98; in [17], -0.0042. The composite z-score in experiment [18] was -0.654; in [19] it was -0.468; in experiment [20] it was -0.0758. Also, the z-score was 0.247 (inactive) in experiment [8]; 1.26 (inactive) in experiment [12]; -0.813 (inactive) in experiment [13]; 0.0118 (inactive) in [14]; 0.781 (inactive) in experiment [16].

The values above are taken from PubChem BioAssay.
